Test results reported in PubChem BioAssay (NCI).
Compounds without any hit were thinned out: in the full panel of roughly 83,000, 20% have a hit.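 Single-dose data. Exposure time 48 hours. Values below 10 considered active.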 Activity calls are given as the source filed them.

These compounds were tested on HL-60(TB) leukemia (assay: NCI-60 one-dose screen, 48 h (100 = growth as untreated, 0 = no growth, -100 = all killed)). Conditions: 10 µM unless noted.
With Cc1nc2ccccc2c2nnc(SCC(=O)N(Cc3ccccc3)c3ccccc3)n12 the growth was 105% (inactive). With FC(F)(F)c1ccc(-c2cn3nc(-c4c[nH]c5ccc(Br)cc45)sc3n2)cc1 the growth was 96.9% (inactive). For OCCOCCN(Cc1ccccn1)Cc1cc(I)cc(I)c1O, the growth was 63.3% (inactive).
